# An excerpt weighted towards active compounds, which were near 2.4% of everything screened.
# HSF1 inh = HSF1 inhibition. 300,000 tested, 0.77% active. activity change, negative = inhibition, % at 7.5 µM (by protocol). NIH3T3-HGL HSE-luciferase, MG132-induced, luminescence 8 h; stronger effect = lower value;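 active = more than half of replicate wells show activity change below -50%, luminescence cut by over half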;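 also: luciferase reports HSF-1 transcriptional activity via heat shock element; 0% = median of DMSO wells and -100% = zero luminescence signal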
# HSP90 refold inh = HSP90 refolding inhibition in rabbit reticulocyte lysate; luciferase refolding luminescence, 3 h; inhibition, % at 5.6 µM; 290,000 tested, 0.91% active;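 active = inhibition above the screen-wide mean plus 3 SD, computed separately per campaign, cut at about 16% in these data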;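 also: 0% = DMSO wells and 100% = 60 µM geldanamycin wells; inhibitors lower the luminescence because luciferase stays unfolded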
# C8 TRAIL sens = sensitizes caspase-8 expressing cells to TRAIL; inhibition (viability loss, TRAIL sensitization), % at 10 µM; AID 624354; 360,000 tested, 1% active; NB7+C8 cells + TRAIL, ATPlite viability luminescence;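 active = compounds causing at least 50% loss of cell viability in the single-dose screen, relative to plate controls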
# STAT1 inh = reduces IFN-gamma driven STAT1 reporter signal | NIH 3T3 STAT1-luciferase reporter, luminescence | inhibition, % at 5.5 µM | 200,000 tested, 0.35% active;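 active = inhibition above a set limit, the mean inhibition across all tested compounds plus 3 SD, cut at about 34% in these data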;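 also: 0% = IFN-gamma with DMSO and 100% = IFN-gamma with 300 µM nifuroxazide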
# PPC-1+TRAIL kill = kills PPC-1 cancer cells in the presence of TRAIL. PPC-1 cells + TRAIL, ATPLite viability luminescence. cell killing (% activity), % at 4 µM or 5 µM. 220,000 tested, 0.41% active. AID 1443;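 active = cell killing above 50% in the first pass at 4 µM, then a duplicate retest at 5 µM averaging 50% or more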;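 also: plate controls were cells with TRAIL plus DMSO for no effect and medium-only wells lacking cells for full effect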
# STAT3 inh = STAT3 signaling inhibition. inhibition, % at 5.5 µM. AID 862. 190,000 tested, 0.89% active. U3A cells, IL-6 STAT3-luciferase reporter, luminescence; host cell line lacks STAT1;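 active = inhibition above the mean inhibition across all screened compounds plus 3 SD, cut at about 44% in these data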;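 also: 0% = DMSO only wells and 100% = 100 µM nifuroxazide control wells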
# PPC-1 tox = PPC-1 cell cytotoxicity; shares compounds with PPC-1+TRAIL kill; PPC-1 viability, ATPlite luminescence, overnight; cytotoxicity, % at 5 µM; 1,200 tested, 50% active; AID 1447;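 active = reconfirmed compounds whose average cytotoxicity reaches 50% or more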;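 also: 0% = DMSO-treated cells and 100% = wells holding medium but no cells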
# The depositor's hits bear a star; . = no result given.
SMILES,HSF1 inh,HSP90 refold inh,C8 TRAIL sens,STAT1 inh,PPC-1+TRAIL kill,STAT3 inh,PPC-1 tox
CC1CN(C(=O)c2ccc3c(c2)OCO3)CC(C)O1 (stereo not given),1.7,4.5,-4.5,0.4,-1.2,0.1,4.6
Clc1ccc(CSc2nnc(-c3ccccn3)n2Cc2cccs2)cc1Cl,.,.,9.2,.,.,.,.
Cc1nn(-c2nc3ccccc3[nH]2)c(=O)c2ccccc12,-81.3*,98.8*,96.3*,97.2*,97.3*,111.6*,97.0*
Cc1cc(C)c(NC(=O)CNC(=O)COC(=O)Cc2cccs2)c(C)c1,-1.2,.,-0.4,.,.,.,.
COc1ccccc1NC1=C(NC(C)=O)C(=O)c2ccccc2C1=O,7.0,-3.8,-8.2,2.1,7.5,-18.7,.
CC1(C(=O)NCc2ccccc2)CN(S(C)(=O)=O)CC(=O)N1CCc1ccccc1F (stereo not given),.,.,8.6,.,.,.,.
CC(=O)N/N=C(/c1ccccc1)C(O)c1ccccc1 (stereo not given),-5.6,-0.6,0.7,.,.,.,.
CCOC(=O)c1cc2sccc2n1CC(=O)Nc1ccc(OC)c(OC)c1,3.7,2.1,6.0,-2.0,9.2,4.8,7.2
COc1ccc(-c2csc(C(C)(O)c3ccncc3)n2)cc1OC (stereo not given),.,.,-15.9,.,.,.,.
O=C(Nc1ccc2c(c1)OCCO2)c1ccc2ccccc2n1,.,0.8,33.0,-42.5,42.5,-23.4,41.5
CCCCCCCCCn1ccc(=N)cc1,-3.6,-4.0,31.6,.,-5.2,.,-9.1
COCCNc1nc(Oc2cccc3ccccc23)c2sccc2n1,.,.,10.7,.,.,.,.
CCOc1cc(C(=O)OCC(=O)c2c[nH]c3ccccc23)ccc1OCC(=O)N1CCOCC1,2.0,0.4,-2.1,3.1,-4.8,-36.9,-13.3
CCc1ccc(NC(=S)Nc2cccc3cnccc23)cc1,16.7,3.8,7.1,5.9,-2.6,-24.7,-5.7
CC(C)C(=O)N1CCC1(C)C(=O)Nc1nc2ccccc2[nH]1 (stereo not given),.,.,-1.4,.,.,.,.
Cc1ccc(S(=O)(=O)n2nc(C)cc2C)cc1,-0.1,6.0,-8.7,-1.4,11.1,7.2,.
NC(=O)Nc1ccc(C(=O)OCC(=O)N(Cc2ccccc2)C2CCS(=O)(=O)C2)cc1 (stereo not given),-20.4,1.1,14.4,2.2,-3.0,-1.9,0.4
O=C(Nc1nc2ccc([N+](=O)[O-])cc2s1)c1ccco1,2.1,-3.7,.,-15.8,26.0,20.9,34.2
COc1cc(Br)c(S(=O)(=O)Nc2c(C)n(C)n(-c3ccccc3)c2=O)cc1OC,-3.9,-0.5,-4.9,2.6,5.2,7.5,5.5
Cc1cc(C)c(C#N)c(SCC(=O)Nc2ccccc2C(N)=O)n1,3.0,10.0,49.8,-0.6,73.0*,10.1,73.6*
O=C(NCCCn1cccn1)c1cc(COc2ccccc2)on1,.,.,-10.4,.,.,.,.
CCC(=O)N1CCc2cc(S(=O)(=O)CCC(=O)NCCc3ccccc3)ccc21,-7.7,0.7,-12.9,0.9,9.7,-5.6,.
N/C(=N\OC(=O)c1ccc(Cl)cc1Cl)c1ccccn1,-65.1*,91.2*,90.4*,88.6*,89.7*,86.4*,89.3*
CCC(=O)Nc1cnc(NC(=O)c2cccc(F)c2)cc1C,13.1,12.6,2.7,-45.7,-1.8,2.8,11.8
C=CCNC(=S)N/N=C(\C)c1ccccn1,-8.1,8.4,-7.4,-38.7,33.0,-5.8,41.2
SMILES,HSF1 inh,HSP90 refold inh,C8 TRAIL sens,STAT1 inh,PPC-1+TRAIL kill,STAT3 inh,PPC-1 tox
COc1ccccc1C(=O)Nc1cc(C)c(OCC(=O)N2CCOCC2)c(C)c1,-7.2,2.2,6.7,.,.,.,.
C[C@@H]1CN([C@@H](C)CO)C(=O)CCCn2nncc2CO[C@H]1CN(C)Cc1ccc2c(c1)OCCO2,.,.,-4.2,.,.,.,.
Cc1ccc2nc(-c3ccccn3)oc2c1,15.9,13.1,67.1*,-17.4,64.8*,39.1,65.1*
CCCCNC(=O)C1(C)CCN1C(=O)c1ccc2c(c1)C(C)(C)CCC2(C)C (stereo not given),.,.,12.7,.,.,.,.
COc1cccc(C2=Nn3c(nnc3-c3ccccc3O)SC2)c1,2.0,2.4,11.4,9.6,-11.8,12.7,.
Cc1cc2nc(-c3ccc(SCC(=O)N4CCOCC4)nc3)[nH]c2cc1C,15.2,1.4,68.1*,-24.4,58.0*,6.4,57.5*
Nc1ccc(C=C2C=Cc3ccccc32)cc1,.,.,9.1,.,.,.,.
CCN(CC)S(=O)(=O)c1ccc(C(=O)Nc2cc(C)cc(C)c2)cc1,-0.5,1.3,4.8,4.8,11.5,23.8,.
CC(=O)Nc1ccc(C(=O)N2CCCCC2c2cc(C(=O)N3CCOCC3)no2)cc1 (stereo not given),.,.,-10.9,.,.,.,.
CCc1cc[n+](C2=C([O-])c3ccccc3C(=O)/C2=N\S(=O)(=O)c2cccs2)cc1,19.2,8.2,40.5,12.8,18.3,-12.5,.
Cn1c(C(=O)Nc2ccc3c(c2)OCCO3)cc2sccc21,-0.4,3.8,56.2*,-94.3,42.5,30.8,40.3
O=C(NCc1cccs1)c1csc([C@@H]2O[C@H](CO)[C@H](O)[C@H](O)[C@H]2O)n1,.,.,1.3,.,.,.,.
O=C(NCC1CC1)c1ccc2c3n(nc2c1)-c1ccccc1CO3,30.3,.,82.7*,.,79.7*,.,75.7*
COc1ccc(NC(=S)NC(=O)c2ccc3c(c2)OCCO3)cc1,.,.,22.3,.,.,.,.
Cc1ccccc1-c1ccc2c(c1)O[C@H](CN(C)C(=O)C1CC1)[C@@H](C)CN([C@@H](C)CO)S2(=O)=O,.,.,-11.6,.,.,.,.
Cc1ccc(S(=O)(=O)N2C[C@H]3[C@H]4C(=O)N(C5CCCCC5)C(=O)[C@H]4CC(=O)[C@H]3[C@@H]2c2ccccc2F)cc1,.,.,-0.4,.,.,.,.
Cc1cccc(-n2c(N)cc(=O)nc2SCC(=O)Nc2nnc(CC(C)C)s2)c1,-10.8,-2.3,.,3.1,4.3,2.5,.
CCN(CC)C(=O)C1CCCN(c2ccc([N+](=O)[O-])cc2/C=N/NC(=O)c2ccccc2)C1 (stereo not given),0.7,4.2,0.8,2.4,27.2,10.4,.
Cc1cc(=O)[nH]c(N=N/C(=N/Nc2ccccc2C)c2ccccc2)n1,-4.5,6.9,2.2,3.2,42.5,24.5,35.5
COc1ccc(-c2nc3ccc([N+](=O)[O-])cc3[nH]2)cc1,6.6,8.3,19.6,-93.2,23.8,27.4,.
COc1cc([N+](=O)[O-])ccc1N/C=C/C(=O)c1cccs1,2.2,13.9,88.9*,46.8*,89.1*,72.9*,90.5*
Cc1ccc2nc(NC(=S)NC(=O)c3ccc(OC(C)C)cc3)sc2c1,-1.1,.,35.1,.,.,.,.
COc1ccc(C(=O)Sc2nncc3ccccc23)cc1,3.8,-0.5,0.7,9.2,9.9,3.8,6.9
CCc1nnc(NC(=O)CSc2nc3c(cc2C#N)CCC3)s1,15.4,-4.6,64.0*,-20.5,65.3*,27.4,69.3*
O=C(Nc1nccs1)c1ccc(-c2ccc(Cl)cc2)o1,25.2,-1.0,80.5*,-40.9,59.5*,15.9,60.9*
